Rows were chosen to be rich in hits. Some 7.4% of all compounds tested hit in one or more screens of this group.
SMN2 splice enh = SMN2 splice variant enhancement; HEK293 SMN2-luciferase splicing reporter, luminescence, 30-36 h; Potency, µM (titrated, usually from 46.1 µM), without a hit: at the highest dose activity change, positive = activation, usual class: activators; 210,000 tested, 2.8% active; note: % of control where 0% means no effect; nearly all actives have a fitted effect of over 55% in size
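HEK293 cells carry an SMN2 minigene-luciferase reporter in which exon 7 inclusion puts luciferase in frame. Cells were seeded at 2000 cells/well, attached for 10-12 hours, then exposed to compounds for 30-36 hours at 37C before ONE-Glo luminescence.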
ELG1 genotox = inducers of genotoxicity in HEK293T ELG1-luciferase cells; HEK293T ELG1-luciferase reporter, luminescence, 16 h; Potency, µM (doses to about 46 µM), without a hit: at the highest dose activity change, positive = activation, actives largely listed as activators; 330,000 tested, 1.3% active; note: % of control where 0% means no effect; nearly all actives have a fitted effect of over 60% in size
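Genotoxic stress is detected as increased luminescence from luciferase-tagged ELG1 in HEK293T cells, measured with ONE-Glo after a 16 hr treatment at 37 °C.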
Rab9 promoter act = activates the Rab9 promoter | 320,000 tested, 2.8% active | Potency, µM (titrated, usually from 9.22 µM), for the others: at the highest dose activation, negative = inhibition, most hits filed as activators | Huh7 Rab9 promoter-luciferase reporter, luminescence, 24 h; note: % of control where 0% means no effect; nearly all actives have a fitted effect of over 60% in size
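Luminescence read-out: Huh7 cells stably expressing Rab9-luciferase, treated 24 h with compound at 37 °C, then lysed with luciferase reagent for 10 min at ambient before reading.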
FLuc counter = inhibits or activates purified firefly luciferase, miR-21 counter-screen. 360,000 tested, 6.9% active. Potency, µM (highest dose often 57.5 µM), for inactives: at the top dose activity change, negative = inhibition, most hits filed as inhibitors. P08659. purified FLuc, Km substrates, luminescence inhibition;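 note: plate controls were vehicle for no effect and reference inhibitor for full effect; nearly all actives have a fitted effect of over 55% in size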
Target sequence (P08659 whole entry, looked up): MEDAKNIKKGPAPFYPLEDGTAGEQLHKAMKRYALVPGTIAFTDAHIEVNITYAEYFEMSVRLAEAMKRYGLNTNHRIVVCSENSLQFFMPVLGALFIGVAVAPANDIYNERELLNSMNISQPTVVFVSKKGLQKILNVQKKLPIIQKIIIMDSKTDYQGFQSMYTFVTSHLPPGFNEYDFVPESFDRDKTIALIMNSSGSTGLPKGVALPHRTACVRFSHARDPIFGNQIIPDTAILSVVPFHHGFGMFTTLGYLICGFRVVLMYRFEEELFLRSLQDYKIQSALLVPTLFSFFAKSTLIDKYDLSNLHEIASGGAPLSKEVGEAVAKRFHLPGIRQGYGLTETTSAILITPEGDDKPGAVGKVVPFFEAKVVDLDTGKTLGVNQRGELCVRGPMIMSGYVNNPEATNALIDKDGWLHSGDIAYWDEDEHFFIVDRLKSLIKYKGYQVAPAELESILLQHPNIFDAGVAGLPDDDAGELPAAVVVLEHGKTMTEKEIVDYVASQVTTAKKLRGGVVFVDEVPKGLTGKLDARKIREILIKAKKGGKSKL
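Biochemical qHTS of compounds, final roughly 60 µM downward over six points, against 10 nM purified firefly luciferase using Km concentrations of substrates (10 uM D-luciferin, 10 uM ATP) in Tris acetate pH 7.5 buffer; luminescence output.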
NPC1 prom act = activates the NPC1 promoter | Huh7 NPC1 promoter luciferase reporter, 24 h | Potency, µM (doses to about 9.22 µM), for inactives: at the highest dose activation, actives largely listed as activators | 320,000 tested, 2.4% active | AID 485313; note: % of control where 0% means no effect; nearly all actives have a fitted effect of over 60% in size
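Luciferase expression driven by the NPC1 promoter was measured in stably transfected Huh7 cells after a 24 h compound incubation, using a luciferase reagent and a luminescence read.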
An asterisk follows results filed as active; ? = inconclusive; / = no result shown; [ ] = remark or other dose. Calls come from the whole dose curve; as a rule, active = well fitted curve in the direction sought with a large enough effect; inconclusive = small, poorly fitted or top-dose-only effect, or another doubt; inactive = no such curve, though single readings can be large; an effect the other way counts as inactive or inconclusive. Potency is the fitted concentration of half-maximal effect.

SMILES	SMN2 splice enh	ELG1 genotox	Rab9 promoter act	FLuc counter	NPC1 prom act
COc1ccc(Cl)cc1NC(=O)CSc1nnc(-c2ccco2)o1	/	1%	1%	-8%	-4%
O=C(/C=C/c1ccco1)c1cccnc1	/	-2%	1%	-7%	2%
Cc1cccc(N=Nc2cnc(N)s2)c1	/	?	3.2µM*	6µM*	3.2µM*
Cc1ccc(C(=O)Nc2ccnc(-c3ccncc3)n2)cc1	7%	-3%	1%	?	1%
COc1ccc(N2CC(O)=C(c3nc(-c4ccccc4)cs3)C2=N)cc1	/	-2%	-3%	-4%	3%
Cc1ccccc1-c1ccc(C=Nc2c(C)n(C)n(-c3ccccc3)c2=O)o1	-34%	3%	2%	4.8µM*	2%
COc1ccc(NC(=O)CSc2nnc(-c3ccncc3)o2)c([N+](=O)[O-])c1	/	-3%	10%	2%	10%
CCOC(=O)C1C(=O)OC(C)(C)C1C(CC)C(=O)c1c(C)cc(C)cc1C (stereo not drawn)	/	-3%	1%	0%	0%
COc1cccc(C=Nc2cc(C)cc(C)c2)c1O	6%	0%	-3%	2%	1%
CCc1ccccc1N1C(=O)N(Cc2ccccc2C)c2ccccc2S1(=O)=O	/	/	/	0%	/
O=C1/C(=C/c2cccs2)Sc2ccccc21	?	?	?	1.1µM*	14%
CC(OC(=O)/C=C/c1cccs1)C(=O)Nc1ccc(C(N)=O)cc1 (stereo not drawn)	/	7%	-9%	5%	-5%
O=C(Nc1nnc(-c2ccccc2)s1)c1ccccc1O	/	2%	2.5µM*	4.3µM*	1.8µM*
CCC(=O)Nc1ccc(C(=O)N/N=C/c2c(C)[nH]c3ccccc23)cc1	6%	11%	0%	21µM*	0%
O=S1(=O)N=C(Nc2nc3c(s2)CCCC3)c2ccccc21	4µM*	?	1.4µM*	0.85µM*	2.5µM*
Cc1ccc(-n2cc(CNCCCn3cccn3)c(-c3cccc(C)c3)n2)cc1	/	1%	-4%	?	-4%
COc1cc(NC(=O)c2oc3ccccc3c2C)ccc1NC(=O)c1ccco1	/	-6%	?	5.4µM*	25%
Cc1ccnc(NC(=S)NC(=O)c2cncc(Br)c2)c1	5%	?	?	?	?
COC(=O)[C@H](C(C)C)N(Cc1ccccc1)S(=O)(=O)CCN1CCCC1	/	1%	/	/	/
COC(=O)c1ccccc1NC(=O)Cn1nnc2sc(-c3ccccc3)cc2c1=O	-6%	/	/	-2%	/
Cc1[nH]n2c(=O)c3c(nc2c1-c1ccc(F)cc1)CCCC3	/	-7%	-7%	-1%	-5%
Cc1nnc(SCC(=O)c2ccc(Br)cc2)s1	-8%	-1%	17%	17µM*	10%
CCOC(=O)c1cnn(-c2nc(OCC)cc(OCC)n2)c1C	-5%	-7%	9%	-1%	0%
CC(=O)N[C@H](Cc1ccc(O)cc1)C(=O)O	-6%[9.22 µM]	/	/	/	/
O=C(Nc1ncn[nH]1)c1cccc(F)c1	/	2%	-2%	0%	-2%
SMILES	SMN2 splice enh	ELG1 genotox	Rab9 promoter act	FLuc counter	NPC1 prom act
COc1ccc(C(=O)CN2C(=O)c3ccccc3C2=O)cc1	/	10%	27%	17µM*	?
CCOC(=O)c1nn(-c2ccc(C)cc2)cc1O	?	3.2µM*	?	7.6µM*	4.5µM*
O=c1[nH]cnc2nn(-c3ccccc3)nc12	?	?	?	21µM*	?
CCC(=NCc1ccccc1)c1c(C(F)(F)F)[nH]n(-c2nc3ccccc3s2)c1=O	-2%	?	3%	12µM*	20%
O=C(NCCc1ccc(O)cc1)c1ccc(Cl)cc1	32µM*	?	?	12µM*	?
Cc1cc(C)cc(NC(=O)c2ccc(S(=O)(=O)C(F)F)cc2)c1	19%	2%	2%	13µM*	2%
COc1ccc(/C=C/C(=O)OCC(=O)Nc2cc(C(F)(F)F)ccc2Cl)cc1	1%	1%	-5%	0%	2%
COc1ccc(OCC(=O)Nc2ccc(-c3nc4cc(C)c(C)cc4o3)cc2)cc1	0.56µM*	/	/	/	/
O=C(CCN1C(=O)C2CCCCC2C1=O)Nc1nc2c(F)cc(F)cc2s1 (stereo not drawn)	/	?	1.4µM*	-19%	2.5µM*
O=C(COc1ccc(F)cc1)OCc1cc(=O)n2nc(-c3cccs3)sc2n1	/	/	/	-6%	/
Cc1ccc(Nc2c(-c3ccc(C)cc3)nc3ccc(C)cn23)cc1	8%	/	/	-2%	/
COc1cc(NC(=O)c2ccnnc2)cc(C(=O)Nc2cccc(C(F)(F)F)c2)c1	/	-2%	2%	19µM*	0%
Cc1nn(-c2ccccc2)c2c1C(c1ccc(F)cc1F)C(C#N)=C(N)O2 (stereo not drawn)	20%	-3%	-1%	-2%	1%
Cc1cccnc1NC(=O)Nc1ccccc1	/	?	4µM*	11µM*	?
O=C(Nc1nnc(Cc2ccccc2)s1)c1cccs1	12%	?	1.8µM*	?	?
Cc1cc([N+](=O)[O-])ccc1NC(=O)Nc1ccc(F)cc1F	-35%	-11%	-1%	-2%	-3%
O=C(Nc1ccc(N2CCCCC2)cc1)C(Cl)c1ccccc1 (stereo not drawn)	16%	10µM*	0%	3µM*	?
CC(Oc1ccc(C(=O)NCCc2ccccc2)cc1)C(=O)O (stereo not drawn)	-7%	2%	1%	-19%	8%
CCNc1ccc(C2(O)C(=O)c3ccccc3C2=O)cc1	-20%	2%	7%	0%	3%
O=C(Nc1nnc(C2CCCCC2)s1)c1ccc(Br)s1	3.2µM*	?	1.8µM*	?	0.5µM*

Assay outcomes: PubChem BioAssay, National Center for Advancing Translational Sciences (NCATS)
